Unmarked numbers belong to inactive results.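 Rule for the calls: active = AUC reduced over 20% with Padj below 0.05 in at least 2 of 3 replicates; inactive = otherwise.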
What was measured:
Assay in all cases: growth AUC relative to DMSO control (median of replicates) (fraction); higher = more growth (less inhibition), active = hit call of the paper
Details in all cases: 20 µM; 24 h
Coprococcus comes = tested on: Coprococcus comes
How it was run: (§1)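 Gut bacterial monocultures in mGAM were treated with 20 µM compound (1% DMSO) and grown anaerobically at 37 °C in round-bottom 96-well plates from OD600 0.05. OD600 was read hourly for 24 h, with the minimum OD set to 0. Area under the growth curve was normalised to the plate median of solvent-only wells, or to row and column medians on the industrial chemical plate. Each value is the median of three biological replicates, each grown on a separate day.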

Escherichia coli ED1a = tested on: Escherichia coli ED1a
How it was run: as §1

Escherichia coli IAI1 = tested on: Escherichia coli IAI1
How it was run: as §1

Eubacterium rectale = tested on: Eubacterium rectale
How it was run: as §1

[1] = tested on: Fusobacterium nucleatum subsp. animalis
How it was run: as §1

Lactobacillus gasseri = tested on: Lactobacillus gasseri
How it was run: as §1

Lactobacillus paracasei = tested on: Lactobacillus paracasei
How it was run: as §1

Odoribacter splanchnicus = tested on: Odoribacter splanchnicus
How it was run: as §1

[2] = tested on: Parabacteroides distasonis
How it was run: as §1

Parabacteroides merdae = tested on: Parabacteroides merdae
How it was run: as §1

Roseburia intestinalis = tested on: Roseburia intestinalis
How it was run: as §1

Streptococcus salivarius = tested on: Streptococcus salivarius
How it was run: as §1

| Compound | growth AUC (Coprococcus comes) | growth AUC (Escherichia coli ED1a) | growth AUC (Escherichia coli IAI1) | growth AUC (Eubacterium rectale) | growth AUC [1] | growth AUC (Lactobacillus gasseri) | growth AUC (Lactobacillus paracasei) | growth AUC (Odoribacter splanchnicus) | growth AUC [2] | growth AUC (Parabacteroides merdae) | growth AUC (Roseburia intestinalis) | growth AUC (Streptococcus salivarius) |
| --- | --- | --- | --- | --- | --- | --- | --- | --- | --- | --- | --- | --- |
| COC(=O)C(Cl)Cc1ccc(Cl)cc1 (stereo not given) | 0.962 | 0.994 | 0.971 | 0.994 | 0.995 | 0.891 | 1.06 | 0.899 | 1 | 0.901 | 0.965 | 0.93 |
| COC(=O)C(C)Oc1ccc(Oc2ncc(C(F)(F)F)cc2Cl)cc1 (stereo not given) | 1.02 | 0.972 | 0.987 | 1.05 | 0.954 | 0.84 | 0.995 | 1.03 | 0.834 | 0.963 | 1.01 | 0.954 |
| O=C(Nc1ccc(O)cc1-c1ccc(Cl)cc1)c1cccnc1Cl | 0.924 | 0.986 | 0.976 | 0.962 | 0.916 | 1.02 | 1 | 0.872 | 1.01 | 0.994 | 1.02 | 1.03 |
| c1ccc(CNc2ncnc3nc[nH]c23)cc1 | 1.06 | 0.989 | 1.01 | 1.16 | 0.943 | 0.956 | 1.03 | 1.03 | 1.05 | 1.02 | 0.962 | 1.04 |
| CCOC(=O)c1cnn(C)c1S(=O)(=O)NC(=O)Nc1nc(OC)cc(OC)n1 | 0.991 | 1.02 | 1.01 | 1.08 | 1.09 | 1.1 | 1.02 | 0.759 | 1.03 | 1.02 | 1.08 | 1.01 |
| Nc1nc2ccccc2[nH]1 | 0.971 | 0.976 | 0.986 | 1.08 | 0.932 | 0.883 | 0.969 | 0.942 | 0.615 | 0.933 | 0.901 | 0.953 |
| CCCCCCCCCC[N+](C)(C)Cc1ccccc1.[Cl-] | 0.9 | 1 | 0.969 | 0.91 | 1.02 | 0.712 | 1.06 | 0.926 | 0.847 | 0.91 | 0.885 | 0.926 |
| COC1CCC2(CC1)NC(=O)C(c1cc(C)ccc1C)=C2O (stereo not given) | 1.02 | 1.03 | 1.02 | 1.13 | 1.13 | 0.95 | 1.05 | 1.05 | 1.01 | 1.08 | 0.986 | 1.03 |
| COC(=O)c1ccc(C)cc1C1=NC(C)(C(C)C)C(=O)N1 (racemic) | 0.993 | 0.969 | 0.97 | 1.03 | 0.916 | 0.931 | 0.959 | 1.07 | 1.03 | 0.976 | 0.934 | 0.97 |
| N#Cc1c(N)nc(NC2CC2)nc1N | 1.01 | 0.991 | 0.992 | 0.935 | 0.994 | 0.939 | 0.972 | 1.01 | 1.02 | 1 | 0.999 | 1 |
| COc1cc(OC)c(Cl)cc1N | 1.03 | 1 | 1.01 | 1.03 | 1.14 | 0.969 | 1.04 | 1.04 | 1.02 | 1.04 | 1.06 | 1.06 |
| c1ccc(Nc2ccccc2)cc1 | 0.97 | 0.986 | 1.01 | 0.9 | 0.988 | 1.1 | 0.878 | 1.03 | 1.02 | 0.983 | 1.01 | 1.02 |
| CCCCOCCOCCOCc1cc2c(cc1CCC)OCO2 | 1.06 | 1.03 | 1 | 0.84 | 0.992 | 1.03 | 1.01 | 1.07 | 0.529 (active) | 0.924 | 1 | 1.03 |
| COc1ccc(Oc2ccc(NC(=O)N(C)C)cc2)cc1 | 0.992 | 0.977 | 0.996 | 0.851 | 0.906 | 1.11 | 1.01 | 0.974 | 0.989 | 0.943 | 0.99 | 0.988 |
| Cc1ccc(C(C)NC(=O)[C@@H](NC(=O)OC(C)C)C(C)C)cc1 (stereo not given in full) | 1.01 | 1.01 | 0.992 | 1.08 | 1.08 | 0.895 | 1.02 | 0.953 | 0.917 | 1.01 | 0.956 | 0.963 |
| O=C(O)Cc1c[nH]c2ccccc12 | 1.03 | 1 | 1.02 | 1.02 | 1.02 | 1.22 | 1.06 | 0.983 | 1.02 | 1.02 | 1.1 | 1.01 |
| CCOC(=O)[C@@H](C)Oc1ccc(Oc2cnc3cc(Cl)ccc3n2)cc1 | 0.983 | 0.997 | 1.01 | 1.01 | 0.992 | 1.03 | 0.917 | 0.984 | 1.02 | 0.99 | 1.01 | 1.04 |
| CS(=O)(=O)c1ccc(C(=O)O)c(N)c1 | 1.05 | 1.02 | 1.01 | 1.05 | 1.08 | 1.13 | 1 | 1.02 | 1.04 | 1.01 | 1.07 | 1.03 |
| COC(=O)CSc1cc(N=c2sc(=O)n3n2CCCC3)c(F)cc1Cl | 0.999 | 1.02 | 0.963 | 1.12 | 1.03 | 0.862 | 0.974 | 1.01 | 0.796 | 0.967 | 0.971 | 0.946 |
| S=C([S-])NCCNC(=S)[S-].[Zn+2] | 0.994 | 0.998 | 0.992 | 1.1 | 0.978 | 0.966 | 1.01 | 0.999 | 1.01 | 0.974 | 0.975 | 0.97 |

— the supplement of paper PMC12669032
